The source of these data is PubChem BioAssay.

For assay [1], the system named is Human papillomavirus type 1a protein E7 (residues 44-93). In words: HPV1a E7 fragment binders on microarrays, primary screen, biochemical, small-molecule microarray, residues 44-93, 635 nm fluorescence (AID 1108).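 Note: E7 fragment applied at 1 µg/mL in TBST for 1 h at 4 C; score combines spot fluorescence with its signal to noise ratio.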 The following applies: small-molecule microarray binding, fluorescence 635 nm; higher = more signal.
Assay [2] is described as follows: modulators of HCV replicon luciferase signal, primary screen, HCV replication inhibitor project, Huh7 cells, luciferase reporter (AID 1109).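 Note: huh7 hepatoma cells harbouring a luciferase neomycin HCV replicon reporter; luciferase luminescence as measure of HCV replicon replication; test concentration not given here.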 The following applies: 48 h, higher = more signal.
Assay [3] has as its target Left-right determination factor 2 (Homo sapiens) (UniProt O00292). In words: LEFTY2 binders on small-molecule microarrays, primary screen, biochemical, small-molecule microarray, 635 nm fluorescence scan (AID 1110). The following applies: LEFTY2 binding, higher = more signal.
The target of assay [4] is Calmodulin-1 (Homo sapiens) (UniProt P0DP23). In words: CALM1 binders on microarrays, EGTA buffer, profiling panel, biochemical, small-molecule microarray, Cy5-labelled CALM1 (AID 1111).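 Note: labelled calmodulin applied in Tris saline Tween buffer holding calcium plus EGTA and DTT.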 The following applies: Cy5-CALM1 binding fluorescence, higher = more signal.
Assay [5] has the same target. Description: calcium-bound CALM1 binders on microarrays, profiling panel, artefact control for SMM control-protein annotation, biochemical, small-molecule microarray, Cy5-labelled CALM1, plus calcium (AID 1112).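 Note: score merges spot fluorescence with signal to noise from triplicate slides.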 As to conditions: Cy5-CALM1 binding fluorescence, higher = more signal.
A short description of assay [6]: small-molecule microarray binders of probe aWnt5a, primary screen, biochemical, biotinylated probe, 635/667 nm fluorescence (AID 1113).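 Note: score merges 667 nm fluorescence intensity with signal-to-noise per printed feature.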 The following applies: higher = more signal.
Assay [7] can be described thus: small-molecule microarray binders of probe aShh, primary screen, biochemical, biotinylated probe, 635/667 nm fluorescence (AID 1114).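 Note: probe is biotin-labelled aShh protein from a stem cell growth factor screen; measures binding of labelled protein to compounds printed on the slide; score merges feature fluorescence at 667 nm with signal-to-noise.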 The following applies: higher = more signal.
Assay [8] can be described thus: small-molecule microarray binders of probe aNog, primary screen, biochemical, biotinylated probe, 635/667 nm fluorescence (AID 1115).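 Note: probe is biotinylated aNog protein used at 0.15 µg/mL for 1 h at 4 C; z-score combines 667 nm fluorescence of each spot with its signal to noise.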 The following applies: higher = more signal.
Assay [9] addresses Torsin-1A-interacting protein 1 (Homo sapiens) (UniProt Q5JTV8). Description: LAP1 binders from COS7 cell lysate, primary screen, small-molecule microarray, 635/667 nm fluorescence (AID 1116). As to conditions: COS7-hLAP1 lysate binding, 635 nm fluorescence, higher = more signal.
The target in assay [10] is Alpha-bungarotoxin (Bungarus multicinctus) (UniProt P60615). In words: alpha-bungarotoxin binders on microarray, profiling panel, artefact control for SMM control protein annotation, biochemical, small-molecule microarray, Alexa647 label, 635/667 nm fluorescence (AID 1117). The following applies: alpha-BTX-A647 binding fluorescence, higher = more signal.
Chain of Alpha-bungarotoxin (Bungarus multicinctus) (P60615 whole entry, looked up): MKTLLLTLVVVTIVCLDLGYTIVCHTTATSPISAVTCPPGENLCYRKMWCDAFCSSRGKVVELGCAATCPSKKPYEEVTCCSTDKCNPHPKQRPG

Chain of Left-right determination factor 2 (Homo sapiens) (O00292 whole entry, looked up): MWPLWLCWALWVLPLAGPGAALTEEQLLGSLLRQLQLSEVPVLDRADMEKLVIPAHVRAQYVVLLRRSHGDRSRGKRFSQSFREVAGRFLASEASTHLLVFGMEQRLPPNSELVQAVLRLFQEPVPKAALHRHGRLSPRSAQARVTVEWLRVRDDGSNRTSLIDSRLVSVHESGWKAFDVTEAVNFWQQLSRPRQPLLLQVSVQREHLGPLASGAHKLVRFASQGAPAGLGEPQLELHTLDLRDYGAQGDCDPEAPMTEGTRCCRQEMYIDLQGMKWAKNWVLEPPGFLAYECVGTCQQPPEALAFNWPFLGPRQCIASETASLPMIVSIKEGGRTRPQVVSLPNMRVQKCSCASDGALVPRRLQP
Chain of Torsin-1A-interacting protein 1 (Homo sapiens) (Q5JTV8 whole entry, looked up): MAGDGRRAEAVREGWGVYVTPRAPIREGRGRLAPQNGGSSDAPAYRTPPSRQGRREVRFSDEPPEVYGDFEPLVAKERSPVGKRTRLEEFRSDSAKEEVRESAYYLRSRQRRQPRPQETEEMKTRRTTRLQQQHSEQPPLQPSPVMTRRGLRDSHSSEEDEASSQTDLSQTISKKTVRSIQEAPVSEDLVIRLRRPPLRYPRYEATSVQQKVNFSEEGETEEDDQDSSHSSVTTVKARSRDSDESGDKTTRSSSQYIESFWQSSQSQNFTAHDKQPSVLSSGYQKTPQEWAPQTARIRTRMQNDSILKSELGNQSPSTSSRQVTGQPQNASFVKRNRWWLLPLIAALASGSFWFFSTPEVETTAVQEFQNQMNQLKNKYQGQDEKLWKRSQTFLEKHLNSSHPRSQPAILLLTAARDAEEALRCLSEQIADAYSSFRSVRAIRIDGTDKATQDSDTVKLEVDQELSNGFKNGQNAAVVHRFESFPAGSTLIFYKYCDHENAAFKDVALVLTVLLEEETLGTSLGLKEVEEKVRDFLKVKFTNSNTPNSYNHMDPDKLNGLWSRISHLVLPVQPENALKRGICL

As for `COc1ccc([Si](C)(C)[C@@H]2[C@@H](CC(=O)N3Cc4ccccc4C[C@H]3CO)O[C@]3(C(=O)N(Cc4cccc(N5CCOC5=O)c4)c4ccccc43)[C@H]2C)cc1`, the composite z-score was 1.02 in assay [1]; 0.736 in assay [3]; -0.695 in assay [4]; -0.611 in assay [5]; -0.0684 in [6]; -0.0243 in assay [7]. The results for the composite z-score in [8], in assay [9] and in assay [10] were -0.397, 0.0192 and 0.258, respectively. Further, the z-score in assay [2] is -3.46.

Take `CN(C)c1ccc(C(O)C2C=CC3C(=O)N(Cc4ccccc4)C(=O)C3N2n2cnnc2)cc1` (stereo not given): the composite z-score is -1.17 in assay [1]; 0.205 in assay [3]; -0.207 in assay [4]; -0.363 in assay [5]; -0.0037 in assay [6]; 0.108 in assay [7]. Further, the values for the composite z-score in [8], in assay [9] and in assay [10] were -0.0086, 0.304 and 0.255, respectively. In assay [2], the z-score is -0.32.

Take `COc1cc(C(O)C2C=CC3C(=O)N(c4ccccc4)C(=O)C3N2Nc2ccccc2)cc(OC)c1OC` (stereo not given): the composite z-score in assay [1] was 1.46; in assay [3] it was -0.0844; in assay [4], 1.84; in [5], 0.613; in assay [6] it was 0.0472; in assay [7], 0.551. Besides, the composite z-score in assay [8] is 1.66; in [9], 1.6; in [10], 1.9. Also, in assay [2], the z-score is -0.63.

In the case of `COc1cc(CO)cc(I)c1O[C@H]1C=C(C(=O)NCCO)C[C@@H](NC2CCCCCC2)[C@@H]1O`, the composite z-score was 1.15 in assay [1]; 0.867 in assay [3]; 0.475 in assay [4]; -0.572 in [5]; -0.129 in [6]; -0.0769 in [7]. The composite z-score in assay [8] was -0.0345; in assay [9] it was 0.484; in [10], 0.0323. The z-score in assay [2] was -4.13.

Consider `CCOC(=O)C[C@H]1[C@H](OC(=O)c2cc3ccccc3oc2=O)[C@@H](NC(=O)CC(C)C)c2cc(OCCCO)ccc2N1C(=O)Cc1ccc(OC)cc1`, for which the composite z-score in [1] was 0.653; in [3], 0.455; in assay [4], -0.0388; in [5] it was -0.61; in assay [6], -0.16; in [7] it was -0.206. Besides, the results for the composite z-score in assay [8], in assay [9] and in assay [10] were -0.238, 0.571 and -0.472, respectively. In [2], this compound showed a z-score of -0.0665.

As to `COC(=O)c1cccc([C@H]2OC(=CC(=O)OC(C)C)C[C@@H](c3cccc(C(=O)OC)c3)O2)c1`, the composite z-score in assay [1] turned out to be 1.43; in assay [3], 0.599; in assay [4], 1.36; in [5], 0.144; in assay [6], 0.4; in assay [7], 0.156. Moreover, the figures for the composite z-score in assay [8], in [9] and in assay [10] were -0.109, 3.27 and 0.866, respectively. For the same compound, the z-score in assay [2] was -2.51.

Consider `O=C(NCCN1CCOCC1)[C@@H]1c2ccccc2C(=O)N(Cc2ccccc2C(F)(F)F)[C@H]1c1ccc(CO)cc1`, for which the composite z-score in assay [1] was 1.01; in assay [3], -1.45; in [4], -0.804; in assay [5], -0.56; in [6] it was -0.145; in assay [7], -0.73. Also, the composite z-score in assay [8] was 0.0703; in [9] it was -0.851; in assay [10], -0.755. The z-score in assay [2] is -0.513.

As to `C=C(CCCC)/C(=C/C[C@@H](OC(C)=O)c1ccc(CO)o1)c1cnc2ccccc2c1`, the composite z-score was 1.42 in [1]; 0.735 in [3]; 0.626 in assay [4]; -0.764 in [5]; -0.0704 in assay [6]; 0.147 in assay [7]. Further, the composite z-score in assay [8] is -0.0719; in assay [9] it was 1.69; in assay [10], 1.15. In assay [2], this compound yielded a z-score of -0.756.

Consider `COc1ccc(C(O)C2C=CC3C(=O)N(c4ccccc4)C(=O)C3N2Nc2ccc([N+](=O)[O-])cc2)c2ccccc12` (stereo not given), for which the composite z-score was 1.45 in assay [1]; -0.0163 in [3]; 1.86 in assay [4]; 0.554 in assay [5]; 0.062 in assay [6]; 0.204 in assay [7]. Moreover, the composite z-score was determined as 1.61 in assay [8], 1.6 in assay [9] and 2.54 in assay [10]. The same compound gave a z-score in assay [2] of -0.749.

In the case of `CCOC(=O)C[C@H]1[C@H](OC(=O)Cc2ccc3c(c2)OCO3)[C@@H](NC(=O)Cc2ccc(OC)cc2)c2cc(OCCCO)ccc2N1C(=O)Cc1ccc(OC)cc1`, the composite z-score in [1] is 0.221; in assay [3], -0.261; in assay [4], 0.824; in assay [5], 0.0314; in assay [6] it was -0.147; in assay [7], -0.14. Further, the results for the composite z-score in assay [8], in assay [9] and in assay [10] were 0.118, 0.664 and -0.105, respectively. Moreover, the z-score in assay [2] is -1.05.

With `O=C(N1CCOCC1)[C@@]1(Cc2ccccc2)COC(c2ccc(OCCCO)cc2)=N1`, the composite z-score was 1.44 in assay [1]; -0.571 in assay [3]; 1.16 in [4]; 0.83 in [5]; -0.0161 in assay [6]; -0.288 in assay [7]. For the same compound, the composite z-score was -0.221 in [8], 1.38 in assay [9] and 2.35 in assay [10]. For the same compound, the z-score in assay [2] is -1.95.

On to `CCCCCC1=C2CNC(Cc3ccccc3)(C(=O)OC)C=C2C(C)C1=O` (stereo not given), for which the composite z-score in assay [1] was 0.719; in assay [3] it was -1.75; in [4], 1.54; in [5], 1.46; in [6], -0.0643; in [7], 0.45. Further, the composite z-score in assay [8] was determined as 1.7; in assay [9] it was 1.64; in [10], 0.175. The z-score in assay [2] is -1.85.

In the case of `COCCOC(=O)N1C(=O)[C@@]2(c3cc(C#CCC(C(=O)OC)C(=O)OC)ccc31)[C@H](c1ccc(O)cc1)N1[C@H](c3ccccc3)[C@H](c3ccccc3)OC(=O)[C@H]1[C@@H]2C(=O)Nc1nc2ccccc2s1`, the composite z-score in [1] was 1.11; in [3], 0.616; in assay [4], 1.38; in assay [5], -0.563; in [6], -0.0684; in assay [7] it was -0.017. The composite z-score in [8] turned out to be 0.112; in assay [9], 0.83; in assay [10], 2.23. Also, the z-score in assay [2] was -0.149.

Regarding `CCOC(=O)c1cn(C[C@H](Cc2ccccc2)NC(=O)N[C@H](CO)CCc2oc(C(C)=O)c(C(=O)OC)c2C(=O)OC)nn1`, the composite z-score was 1.39 in assay [1]; 0.896 in [3]; -0.0815 in assay [4]; -0.471 in assay [5]; -0.0816 in assay [6]; -0.0553 in assay [7]. The composite z-score in assay [8] was -0.158; in [9] it was 0.866; in assay [10], 0.491. For the same compound, the z-score in [2] stood at 0.404.

As for `O=C1O[C@H](Cc2ccccc2)[C@@H]2[C@H]3C=CCCC=C3CN2[C@H]1Cc1ccc(O)cc1`, the composite z-score in [1] is -1.94; in assay [3] it was -0.543; in assay [4], -0.342; in assay [5], -0.593; in assay [6] it was -0.0991; in assay [7], 0.207. Also, the composite z-score in assay [8] was 0.0222; in assay [9], -0.0081; in assay [10] it was -0.224. In addition, in assay [2], the z-score was -1.7.

As to `COCCCNC(=O)[C@@]1(CCS(=O)(=O)c2ccccc2)COC(c2ccc(OCCCO)cc2)=N1`, the composite z-score in assay [1] was 0.0612; in [3] it was -0.241; in [4] it was 2.65; in [5] it was 1.26; in assay [6], 0.0919; in assay [7] it was 0.363. Further, the results for the composite z-score in assay [8], in [9] and in assay [10] were 2.04, 3.1 and 3.34, respectively. Moreover, in assay [2], the z-score is -0.46.
